Assay [1] has as its target human Serotonin Transporter (SERT), SLC6A4 (gene 6532) (UniProt P31645). The assay is described as follows: NVS_TR_hSERT: NovaScreen (NVS) Transporter Assay for human Serotonin Transporter (SERT) (AID 2283372). A digest of the protocol: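 Radioligand binding to native SERT in human platelet membranes, read by filter-based scintillation counting 1 h after dosing. Primary screen in duplicate at 25 uM; actives followed up in concentration series; loss of signal versus DMSO baseline.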

Assay [2] concerns the target Estrogen receptor beta (Homo sapiens) (UniProt Q92731). The assay is described as follows: OT_ER_ERbERb_1440: Odyssey Thera (OT) 24-hour HEK293T Protein-Complementation Assay for Estrogen Receptor-beta/-beta Homodimer (AID 2283380).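 Further: scored as signal increase over DMSO baseline for both agonists and antagonists.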 Summed up:
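HEK293T cells stably expressing ER beta LBD (aa 310-547) homodimer fragment-complementation reporter, dosed 24 h. Cells formaldehyde-fixed, Draq5-stained; gain in nuclear (agonist) or nuclear plus cytoplasmic (antagonist) fluorescence versus DMSO read by laser scanning cytometry.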

Assay [3] deals with Estrogen receptor (Homo sapiens) (UniProt P03372). The assay is described as follows: OT_ERa_GFPERaERE_0120: Odyssey Thera (OT) 2-hour HeLa Transcription Induction Assay for Estrogen Receptor (AID 2283382). Summed up: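 HeLa, 384-well, 2 h chemical exposure; GFP reporter induction (ERE), fluorescence microscopy; high content image analysis; positive fitting direction vs DMSO.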

The target of assay [4] is Bile acid receptor (Homo sapiens) (UniProt Q96RI1). The assay can be described thus: OT_FXR_FXRSRC1_0480: Odyssey Thera (OT) 8-hour HEK293T Protein-Complementation Assay for Farnesoid X receptor/SRC-1 Co-activator (AID 2283383). A digest of the protocol: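 Human kidney HEK293T cells carried FXR/SRC-1 fragment-complementation constructs. Compounds were added and incubated 8 h. Reporter reassembly upon receptor–co-activator interaction was then quantified by fluorescence, with curves fitted in the positive direction relative to DMSO.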

For assay [5], the target named is Retinoic acid receptor RXR-alpha (Homo sapiens) (UniProt P19793). The assay can be described thus: OT_NURR1_NURR1RXRa_0480: Odyssey Thera (OT) 8-hour HEK293T Protein Complementation Assay for Nurr1/retinoid X receptor (RXR) (AID 2283385). Summed up:
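8 h compound exposure, HEK293T; Nurr1/RXRα fragment complementation; fluorescence intensity; positive fitting direction vs DMSO baseline.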

The target is the same in assay [6]. The assay can be described thus: OT_NURR1_NURR1RXRa_1440: Odyssey Thera (OT) 24-hour HEK293T Protein Complementation Assay for Nurr1/retinoid X receptor (RXR) (AID 2283386). A digest of the protocol:
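Interaction of Nurr1 with RXRα brings fused reporter fragments together in human HEK293T cells, restoring a functional reporter. Fluorescence intensity is measured 24 h after chemical treatment, and values are analysed in the positive direction against DMSO.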

Assay [7] has as its target Peroxisome proliferator-activated receptor gamma (Homo sapiens) (UniProt P37231). The assay can be described thus: OT_PPARg_PPARgSRC1_0480: Odyssey Thera (OT) 8-hour Protein-Complementation Assay for Peroxisome Proliferator-activated Receptor Gamma / SRC-1 Co-activator (AID 2283387).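 Further: nuclear to cytoplasmic split Venus YFP fluorescence ratio reporting PPARg SRC-1 interaction.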 Summed up: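 Protein-fragment complementation in HEK293T: Venus YFP halves (residues 1-158, 159-239, mutated to IFP1/IFP2) fused to PPARg/SRC-1. 8 h exposure; N/C ratio at 488 nm; DMSO negative control.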

Assay [8] has the same target. The assay can be described thus: OT_PPARg_PPARgSRC1_1440: Odyssey Thera (OT) 24-hour Protein-Complementation Assay for Peroxisome Proliferator-activated Receptor Gamma/ SRC-1 Co-activator (AID 2283388).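 Further: nuclear to cytoplasmic ratio of reconstituted Venus YFP fluorescence in fixed imaged cells.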 Summed up: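 Protein-fragment complementation between PPARg and coactivator SRC-1 was measured by fluorescence imaging in transiently transfected HEK293T cells after 24 h treatment. Signal was quantified as N/C ratio in the 488 nm channel, with DMSO as negative control.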

Assay [9] deals with guinea pig Dopamine Transporter (DAT), gene 100714898. The assay is described as follows: NVS_TR_gDAT: NovaScreen (NVS) Transporter Assay for guinea pig Dopamine Transporter (DAT) (AID 2283369).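 Further: active compounds lower bound radioligand signal relative to DMSO.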 A digest of the protocol: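 Scintillation counts of filter-retained radioligand report binding to guinea pig striatal membranes after 2 h. Activity scored as signal loss relative to DMSO, first at 25 uM in duplicate, then in concentration series to 50 uM.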

Assay [10] concerns rat Norepinephrine Transporter (NET), gene 83511. The assay is described as follows: NVS_TR_rNET: NovaScreen (NVS) Transporter Assay for rat Norepinephrine Transporter (NET) (AID 2283373). A digest of the protocol:
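Rat forebrain membranes; radioligand binding measured by filter-based scintillation counting 1 hour after dosing. Loss of specific binding versus DMSO baseline scored; primary screen in duplicate at 25 uM, actives followed up in concentration series.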

The target of assay [11] is human Dopamine Transporter (DAT), SLC6A3 (gene 6531) (UniProt Q01959). The assay is described as follows: NVS_TR_hDAT: NovaScreen (NVS) Transporter Assay for human Dopamine Transporter (DAT) (AID 2283374).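 Further: activity means loss of bound radioligand signal relative to DMSO.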 A digest of the protocol:
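Cell-free radioligand displacement binding at human DAT, 1 h after dosing, with filtration and scintillation counting. Primary screen in duplicate at 25 uM, actives then in concentration series. Loss of bound signal versus DMSO scored.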

In assay [12] the target is human Norepinephrine Transporter (NET), SLC6A2 (gene 6530) (UniProt P23975). The assay can be described thus: NVS_TR_hNET: NovaScreen (NVS) Transporter Assay for human Norepinephrine Transporter (NET) (AID 2283377).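 Further: displacement of radioligand from human NET seen as loss of scintillation signal.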 Summed up:
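Cell-free radioligand binding using CHO-derived membrane protein expressing human NET, read by filter scintillation counting 1 h after dosing; loss of signal vs DMSO. Initial duplicate screen at 25 uM, actives retested in concentration series.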

Assay [13] addresses Estrogen receptor (Homo sapiens) (UniProt P03372). The assay is described as follows: OT_ERa_GFPERaERE_0480: Odyssey Thera (OT) 8-hour HeLa Transcription Induction Assay for Estrogen Receptor (AID 2283381; active means hit-call score of the fitted dose curve at least 0.9, where 1 is the maximum; inactive means score below 0.9). A digest of the protocol: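 Fluorescent reporter signal, imaged by microscopy and scored with image-analysis algorithms, was taken 8 h after chemical dosing of HeLa cells; activity was fitted upward relative to DMSO.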

Assay [14] has as its target Bile acid receptor (Homo sapiens) (UniProt Q96RI1). The assay can be described thus: OT_FXR_FXRSRC1_1440: Odyssey Thera (OT) 24-hour HEK293T Protein-Complementation Assay for Farnesoid X receptor/SRC-1 Co-activator (AID 2283384). A digest of the protocol: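 Compounds are applied to human kidney HEK293T cells expressing bait and prey fused to reporter protein fragments; after 24 h, reconstituted reporter fluorescence is measured. Activity is fitted as signal gain over DMSO.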

Assay [15] is described as follows: CEETOX_H295R_11DCORT: CeeTox H295R High-throughput Steroidogenesis Assay for 11-Deoxycortisol (11DCORT) (AID 2283432; active means hit-call score of the fitted dose curve at least 0.9, where 1 is the maximum; inactive means score below 0.9;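 on AC50: human adrenal H295R cells prestimulated with 10 µM forskolin for 48 h; 11-deoxycortisol secreted into the medium measured by LC-MS/MS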). To be noted: actives raise or lower the signal. Summed up:
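Adrenal carcinoma line H295R, run per OECD 456 with minor changes, was forskolin-stimulated (10 uM, 48 h) before a 48 h chemical exposure at 0.1% DMSO. Secreted 11-deoxycortisol was quantified by HPLC-MS/MS.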

A short description of assay [16]: CEETOX_H295R_OHPREG: CeeTox H295R High-throughput Steroidogenesis Assay for OH-Pregnenolone (OHPREG) (AID 2283434; active means hit-call score of the fitted dose curve at least 0.9, where 1 is the maximum; inactive means score below 0.9). To be noted: actives raise or lower the signal. A digest of the protocol:
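H295R cells pre-stimulated 48 h with 10 uM forskolin, then exposed 48 h to chemical in 0.1% DMSO. 17alpha-hydroxypregnenolone in medium quantified by MTBE extraction and HPLC-MS/MS; bidirectional fit versus DMSO, viability checked by MTT.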

Assay [17] deals with Peroxisome proliferator-activated receptor gamma (Homo sapiens) (UniProt P37231). The assay can be described thus: NVS_NR_hPPARg: NovaScreen (NVS) Nuclear Receptor Binding Assay for human Peroxisome Proliferator-activated Receptor gamma (PPARg) (AID 2283370). Summed up:
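Chemicals were tested first in duplicate at 25 uM, then in concentration series if active. Binding to cell-free PPARg protein was measured by fluorescence polarization after 2 h, with loss of signal scored against DMSO.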

The target in assay [18] is mouse Estrogen Receptor alpha (Era), Esr1 (gene 13982) (UniProt P19785). The assay can be described thus: NVS_NR_mERa: NovaScreen (NVS) Nuclear Receptor Binding Assay for mouse Estrogen Receptor alpha (Era) (AID 2283378).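 Further: hit means loss of bound radioligand signal relative to DMSO.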 Summed up:
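Extracted mouse Era incubated with tritiated or iodinated radioligand plus test chemical, 18 h. Bound fraction separated on filters, counted by scintillation. DMSO = negative control/baseline; duplicate single-point at 25 uM, then concentration-response follow-up.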

Assay [19] deals with Agonist Androgen Response Element (ARE), AR (gene 367) (UniProt P10275). The assay can be described thus: OT_AR_ARELUC_AG_1440: Odyssey Thera (OT) 24-hour CHO-K1 Luciferase Assay for Agonist Androgen Response Element (ARE) (AID 2283379). Summed up:
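CHO-K1 cells carrying an ARE-driven luciferase reporter were exposed to compounds for 24 h. Luminescence was then read after adding a D-luciferin/ATP mix, and activity was scored as a gain in signal over DMSO vehicle.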

“And” between values parts separate entries of the source, which are not always exact repeats. Equal values may be shown once. Inconclusive results are not listed. The source holds several records for some structures; these can differ, active in one and inactive in another. The source made the active and inactive calls. How the source made its calls, unless noted: active means hit-call score of the fitted dose curve at least 0.9, where 1 is the maximum; inconclusive means response in the unintended direction; inactive means score below 0.9.

Sequence of Estrogen receptor beta (Homo sapiens) (Q92731 whole entry, looked up, the tested form may be a part): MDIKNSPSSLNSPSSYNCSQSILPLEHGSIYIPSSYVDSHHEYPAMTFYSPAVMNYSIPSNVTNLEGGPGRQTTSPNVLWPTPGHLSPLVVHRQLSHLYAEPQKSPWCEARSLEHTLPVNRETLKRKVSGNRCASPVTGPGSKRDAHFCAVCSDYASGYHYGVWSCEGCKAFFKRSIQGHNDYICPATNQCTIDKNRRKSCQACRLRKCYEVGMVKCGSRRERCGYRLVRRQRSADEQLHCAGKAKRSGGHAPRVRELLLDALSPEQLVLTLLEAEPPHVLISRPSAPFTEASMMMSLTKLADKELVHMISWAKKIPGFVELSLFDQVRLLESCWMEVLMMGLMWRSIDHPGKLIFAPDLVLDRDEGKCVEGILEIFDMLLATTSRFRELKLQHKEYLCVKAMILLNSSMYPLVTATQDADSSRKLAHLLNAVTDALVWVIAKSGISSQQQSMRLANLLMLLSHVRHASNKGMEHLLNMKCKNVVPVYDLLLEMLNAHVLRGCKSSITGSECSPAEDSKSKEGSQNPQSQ
Sequence of Bile acid receptor (Homo sapiens) (Q96RI1 whole entry, looked up, the tested form may be a part): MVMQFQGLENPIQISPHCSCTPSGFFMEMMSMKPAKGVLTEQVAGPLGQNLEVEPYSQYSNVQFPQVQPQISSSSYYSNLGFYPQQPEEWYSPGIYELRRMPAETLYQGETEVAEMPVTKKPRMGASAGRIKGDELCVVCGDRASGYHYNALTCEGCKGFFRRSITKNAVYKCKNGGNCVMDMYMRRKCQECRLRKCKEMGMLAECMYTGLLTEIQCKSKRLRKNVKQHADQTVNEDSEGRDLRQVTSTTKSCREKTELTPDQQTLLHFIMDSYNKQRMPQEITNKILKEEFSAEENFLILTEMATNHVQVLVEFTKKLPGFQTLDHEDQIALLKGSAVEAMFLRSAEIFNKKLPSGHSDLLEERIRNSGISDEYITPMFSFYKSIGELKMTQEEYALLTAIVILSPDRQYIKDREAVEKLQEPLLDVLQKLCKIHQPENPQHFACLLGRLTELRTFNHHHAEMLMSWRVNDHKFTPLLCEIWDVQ
Sequence of human Norepinephrine Transporter (NET), SLC6A2 (gene 6530) (P23975 whole entry, looked up): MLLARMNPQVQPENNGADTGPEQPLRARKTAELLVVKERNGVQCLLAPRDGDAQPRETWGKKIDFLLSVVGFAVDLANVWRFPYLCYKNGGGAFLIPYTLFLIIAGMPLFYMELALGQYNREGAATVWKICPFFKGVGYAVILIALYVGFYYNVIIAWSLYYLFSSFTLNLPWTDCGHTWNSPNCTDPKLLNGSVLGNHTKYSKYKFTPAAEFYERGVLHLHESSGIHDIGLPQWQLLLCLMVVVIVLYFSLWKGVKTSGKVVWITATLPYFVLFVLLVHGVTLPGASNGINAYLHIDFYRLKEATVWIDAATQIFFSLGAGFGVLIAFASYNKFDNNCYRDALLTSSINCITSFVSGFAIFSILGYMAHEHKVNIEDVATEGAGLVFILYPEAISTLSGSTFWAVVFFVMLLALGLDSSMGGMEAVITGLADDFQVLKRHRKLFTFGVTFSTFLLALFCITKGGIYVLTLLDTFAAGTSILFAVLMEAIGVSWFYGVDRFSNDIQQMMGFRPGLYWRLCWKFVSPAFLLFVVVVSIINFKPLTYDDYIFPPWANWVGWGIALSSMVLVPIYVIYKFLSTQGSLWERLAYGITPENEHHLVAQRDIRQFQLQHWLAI
Sequence of Agonist Androgen Response Element (ARE), AR (gene 367) (P10275 whole entry, looked up): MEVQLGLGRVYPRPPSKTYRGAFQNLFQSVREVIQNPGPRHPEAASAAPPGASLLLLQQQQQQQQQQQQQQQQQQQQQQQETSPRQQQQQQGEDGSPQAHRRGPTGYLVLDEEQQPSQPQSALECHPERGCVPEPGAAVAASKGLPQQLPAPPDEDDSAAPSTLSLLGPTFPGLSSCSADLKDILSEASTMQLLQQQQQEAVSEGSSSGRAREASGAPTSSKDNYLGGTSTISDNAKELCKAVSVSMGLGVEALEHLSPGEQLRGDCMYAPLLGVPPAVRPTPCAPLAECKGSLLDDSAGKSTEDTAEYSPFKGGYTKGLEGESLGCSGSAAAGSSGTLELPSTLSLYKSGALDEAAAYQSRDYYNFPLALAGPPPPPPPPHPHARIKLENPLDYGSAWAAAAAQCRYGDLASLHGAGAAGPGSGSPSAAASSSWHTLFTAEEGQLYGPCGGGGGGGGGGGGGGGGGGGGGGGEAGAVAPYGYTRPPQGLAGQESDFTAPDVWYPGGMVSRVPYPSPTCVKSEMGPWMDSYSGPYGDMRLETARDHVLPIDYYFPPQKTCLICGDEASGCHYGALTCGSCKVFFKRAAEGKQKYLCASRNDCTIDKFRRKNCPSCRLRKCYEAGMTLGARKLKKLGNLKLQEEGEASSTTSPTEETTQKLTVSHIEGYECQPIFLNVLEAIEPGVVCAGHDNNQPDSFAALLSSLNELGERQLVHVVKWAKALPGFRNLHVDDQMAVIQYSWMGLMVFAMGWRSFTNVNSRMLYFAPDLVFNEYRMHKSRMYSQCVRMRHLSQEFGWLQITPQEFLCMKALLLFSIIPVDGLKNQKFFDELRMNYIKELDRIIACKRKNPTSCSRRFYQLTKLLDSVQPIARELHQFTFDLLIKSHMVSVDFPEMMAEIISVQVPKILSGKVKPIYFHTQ
Sequence of human Dopamine Transporter (DAT), SLC6A3 (gene 6531) (Q01959 whole entry, looked up): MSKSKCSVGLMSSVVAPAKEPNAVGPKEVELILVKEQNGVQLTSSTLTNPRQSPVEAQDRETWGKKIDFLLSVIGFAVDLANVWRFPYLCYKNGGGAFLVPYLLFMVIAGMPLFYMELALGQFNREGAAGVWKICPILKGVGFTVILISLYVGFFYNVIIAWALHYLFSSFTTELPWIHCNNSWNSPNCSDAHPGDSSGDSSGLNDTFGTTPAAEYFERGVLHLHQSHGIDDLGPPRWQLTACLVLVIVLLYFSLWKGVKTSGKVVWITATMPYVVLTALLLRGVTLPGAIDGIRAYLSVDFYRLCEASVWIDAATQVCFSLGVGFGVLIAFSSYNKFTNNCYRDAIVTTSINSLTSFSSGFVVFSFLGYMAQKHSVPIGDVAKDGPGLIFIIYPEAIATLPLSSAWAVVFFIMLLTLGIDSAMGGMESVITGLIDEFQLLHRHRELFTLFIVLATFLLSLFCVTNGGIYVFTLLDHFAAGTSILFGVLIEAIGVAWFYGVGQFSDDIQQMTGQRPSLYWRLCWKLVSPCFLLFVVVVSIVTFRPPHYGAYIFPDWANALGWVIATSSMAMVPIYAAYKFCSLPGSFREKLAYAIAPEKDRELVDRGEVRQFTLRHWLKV
Sequence of mouse Estrogen Receptor alpha (Era), Esr1 (gene 13982) (P19785 whole entry, looked up): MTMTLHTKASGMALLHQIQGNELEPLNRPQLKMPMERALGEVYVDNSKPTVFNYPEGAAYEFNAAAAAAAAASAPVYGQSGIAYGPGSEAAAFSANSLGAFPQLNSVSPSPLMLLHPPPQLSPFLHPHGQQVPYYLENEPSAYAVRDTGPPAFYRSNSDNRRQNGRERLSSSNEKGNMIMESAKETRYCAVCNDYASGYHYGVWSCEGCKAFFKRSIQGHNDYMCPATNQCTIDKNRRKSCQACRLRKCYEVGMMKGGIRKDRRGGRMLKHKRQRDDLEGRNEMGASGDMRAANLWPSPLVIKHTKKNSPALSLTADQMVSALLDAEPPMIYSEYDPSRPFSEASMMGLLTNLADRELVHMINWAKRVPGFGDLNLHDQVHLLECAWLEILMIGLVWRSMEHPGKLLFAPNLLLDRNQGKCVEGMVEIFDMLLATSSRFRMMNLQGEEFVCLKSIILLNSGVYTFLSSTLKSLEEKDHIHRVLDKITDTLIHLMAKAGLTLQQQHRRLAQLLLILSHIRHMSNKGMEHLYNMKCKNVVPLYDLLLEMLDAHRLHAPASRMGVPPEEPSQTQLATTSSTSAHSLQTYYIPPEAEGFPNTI
Sequence of Peroxisome proliferator-activated receptor gamma (Homo sapiens) (P37231 whole entry, looked up, the tested form may be a part): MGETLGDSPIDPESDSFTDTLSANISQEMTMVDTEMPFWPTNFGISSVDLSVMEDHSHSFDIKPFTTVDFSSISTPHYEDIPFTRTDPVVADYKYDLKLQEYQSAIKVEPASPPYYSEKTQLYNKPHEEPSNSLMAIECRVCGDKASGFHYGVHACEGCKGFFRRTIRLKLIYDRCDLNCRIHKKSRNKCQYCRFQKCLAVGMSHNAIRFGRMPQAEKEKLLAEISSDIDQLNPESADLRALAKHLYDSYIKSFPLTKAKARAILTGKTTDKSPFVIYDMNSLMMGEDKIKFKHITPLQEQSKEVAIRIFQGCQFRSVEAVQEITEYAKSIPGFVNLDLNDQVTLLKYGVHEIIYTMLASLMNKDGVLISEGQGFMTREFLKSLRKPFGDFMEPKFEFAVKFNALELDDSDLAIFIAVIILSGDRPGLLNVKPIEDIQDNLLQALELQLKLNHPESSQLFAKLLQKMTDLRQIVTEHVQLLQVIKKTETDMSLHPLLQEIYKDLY
Sequence of Estrogen receptor (Homo sapiens) (P03372 whole entry, looked up): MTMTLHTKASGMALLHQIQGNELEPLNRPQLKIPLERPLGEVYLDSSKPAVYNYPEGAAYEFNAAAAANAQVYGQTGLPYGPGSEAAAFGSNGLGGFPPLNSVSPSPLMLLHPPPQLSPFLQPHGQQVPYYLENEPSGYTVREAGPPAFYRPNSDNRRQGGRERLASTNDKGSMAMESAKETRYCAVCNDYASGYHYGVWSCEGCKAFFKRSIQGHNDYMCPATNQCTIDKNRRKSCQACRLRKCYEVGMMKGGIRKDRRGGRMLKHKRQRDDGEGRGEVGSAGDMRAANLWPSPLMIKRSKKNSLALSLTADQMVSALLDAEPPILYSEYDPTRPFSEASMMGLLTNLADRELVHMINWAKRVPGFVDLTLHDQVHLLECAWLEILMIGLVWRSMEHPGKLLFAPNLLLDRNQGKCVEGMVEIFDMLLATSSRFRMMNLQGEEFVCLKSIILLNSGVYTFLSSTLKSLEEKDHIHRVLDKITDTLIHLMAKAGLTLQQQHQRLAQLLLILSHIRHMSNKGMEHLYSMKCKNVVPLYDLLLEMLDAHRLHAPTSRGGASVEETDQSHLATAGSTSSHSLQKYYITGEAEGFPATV

For `CCCCCCCCOC(=O)CCCCCCCCC(=O)OCCCCCCCC`, the call in assay [1], in assay [2], in assay [3], in [4], in [5] and in assay [6] was inactive. Further, the outcome in assay [7] and in assay [8] was inactive.
For the compound `NC(=O)N(O)[C@@H]1C=C[C@H](Oc2cccc(Oc3ccc(F)cc3)c2)C1`, the AC50 – broadly, the concentration at which the activity in the assay is half-maximal – was 7.24 µM (active) in assay [9]; 0.489 µM (active) in assay [11]; 15 µM (active) in [12]; 66.9 µM (active) in [2]; 12.8 µM (active) in assay [14]; 92.2 µM (active) in [5]. In addition, the result in assay [1], in assay [10], in assay [13], in assay [3], in assay [4] and in assay [5] was inactive. Moreover, the result in assay [6], in assay [7], in assay [8], in assay [15] and in assay [16] was inactive.
Regarding `O=c1c(-c2ccc(O)cc2)coc2cc(O)ccc12`, the outcome in assay [17], in assay [19], in [4], in [5], in [6] and in assay [7] was inactive. In assay [8], the outcome was inactive. Further, the AC50 in [18] is 421 nM (active) [middle of 4 runs]; in assay [4] it was 36.7 µM (active) and 37.1 µM (active); in [14] it was 48.1 µM (active) and 33.8 µM (active) and 30.5 µM (active); in [5] it was 50 µM (active); in assay [6], 14.4 µM (active) and 27 µM (active); in assay [15], 9.01 µM (active). In addition, the AC50 in assay [16] was 4.47 µM (active).
Consider `Nc1cccc2c(N)cccc12`, for which the result in assay [17], in assay [19], in [2], in assay [3], in assay [4] and in [14] was inactive. The call in [5], in assay [6], in [7], in [8] and in [16] was inactive. Further, the AC50 was 6.65 µM (active) in assay [11], 14.3 µM (active) in assay [12] and 5 µM (active) in assay [15].
As for `CC(C)(C)c1ccc(O)c(C(C)(C)C)c1`, the outcome in [9], in assay [2], in assay [3], in assay [7] and in [8] was inactive. The AC50 in assay [11] is 6.72 µM (active).
As for `CN1CCN(c2ccccc2/C=C2\SCCN(c3ccc(Cl)c(Cl)c3)C2=O)CC1`, the result in [17], in assay [2], in [7] and in assay [8] was inactive. Further, the values for the AC50 in assay [13] and in [3] were 19.5 µM (active) and 68.3 µM (active), respectively.
For `CCCOC(=O)c1ccc(O)cc1`, the compound was classed as inactive in [9], in assay [17], in assay [3], in assay [4], in assay [5] and in [6]. In addition, the result in [7] and in [8] was inactive. Also, the AC50 is 15.3 µM (active) in assay [11]; 9.32 µM (active) in assay [12]; 25 µM (active) in [18]; 8.13 µM (active) in assay [2]; 27.6 µM (active) in [13]; 58.5 µM (active) in [14]. Also, the figures for the half-maximal activity concentration (AC50) in [15] and in assay [16] were 35.4 µM (active) and 24.4 µM (active), respectively.

These data come from PubChem BioAssay (EPA / NIEHS).
